Results filed as inconclusive are left out. Calls of active or inactive are those of the source. How the source made its calls: active means hit-call score of the fitted dose curve at least 0.9, where 1 is the maximum; inconclusive means response in the unintended direction; inactive means score below 0.9.
test system: rat CYP3A1, gene 25642; test: NVS_ADME_rCYP3A1: NovaScreen (NVS) CYP450-related Enzyme Activity (ADME) Assay for rat CYP3A1 (AID 2283126)
Summary of the method: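 Compounds went first at 10 uM duplicate, then to series with 20 uM maximum. Fluorescence from substrate turnover by the recombinant enzyme was measured 0.5 h post-dosing, inhibition scored against acetonitrile vehicle.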

| SMILES | AC50 | outcome |
| --- | --- | --- |
| CCOP(=O)(OCC)Oc1nc(Cl)c(Cl)cc1Cl | 7.93 µM (active) |  |
| CCOP(=S)(OCC)Oc1nc(Cl)n(C(C)C)n1 | 3.46 µM (active) |  |
| Clc1nc(Cl)nc(Nc2ccccc2Cl)n1 |  | inactive |
| CC(C)NC(=O)N1CC(=O)N(c2cc(Cl)cc(Cl)c2)C1=O | 2.27 µM (active) |  |
| COCC(=O)N(c1c(C)cccc1C)C(C)C(=O)OC (stereo not given) | 4.46 µM (active) |  |
| Cc1ccc(N=CN(C)C=Nc2ccc(C)cc2C)c(C)c1 | 4.8 µM (active) |  |
| COC(=O)NC(=S)Nc1ccccc1NC(=S)NC(=O)OC | 7.66 µM (active) |  |
| COc1cc(OC)nc(NC(=O)NS(=O)(=O)c2ncccc2OCC(F)(F)F)n1 | 5.87 µM (active) |  |

biological target: human Acetylcholinesterase (AChE), ACHE (gene 43) (UniProt P22303); test: NVS_ENZ_hAChE: NovaScreen (NVS) Enzymatic Assay for human Acetylcholinesterase (AChE) (AID 2283129)
Sequence (P22303 whole entry, looked up): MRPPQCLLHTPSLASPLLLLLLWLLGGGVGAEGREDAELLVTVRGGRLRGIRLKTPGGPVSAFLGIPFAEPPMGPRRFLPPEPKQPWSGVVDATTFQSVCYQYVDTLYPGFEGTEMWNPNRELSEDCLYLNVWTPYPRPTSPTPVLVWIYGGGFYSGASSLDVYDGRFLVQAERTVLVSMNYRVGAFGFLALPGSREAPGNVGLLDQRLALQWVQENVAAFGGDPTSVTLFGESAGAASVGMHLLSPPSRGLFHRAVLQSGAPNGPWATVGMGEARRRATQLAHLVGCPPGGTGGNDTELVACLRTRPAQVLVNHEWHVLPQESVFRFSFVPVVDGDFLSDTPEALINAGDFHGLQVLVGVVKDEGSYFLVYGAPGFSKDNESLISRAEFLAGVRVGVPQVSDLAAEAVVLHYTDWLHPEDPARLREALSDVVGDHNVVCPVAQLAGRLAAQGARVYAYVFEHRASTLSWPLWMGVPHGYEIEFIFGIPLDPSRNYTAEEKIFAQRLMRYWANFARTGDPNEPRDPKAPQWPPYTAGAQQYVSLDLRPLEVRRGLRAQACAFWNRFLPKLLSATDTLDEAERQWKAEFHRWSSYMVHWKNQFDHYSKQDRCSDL
Summary of the method: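 Actives from a duplicate single-point screen (25 uM) were followed up in concentration series. Enzyme activity read by absorbance (colorimetric) 0.33 hour after dosing, cell-free, normalized to DMSO, with loss of signal scored.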

| SMILES | outcome | AC50 |
| --- | --- | --- |
| N#Cc1c[nH]cc1-c1cccc2c1OC(F)(F)O2 | inactive |  |
| CNC(=O)Oc1cccc2ccccc12 |  | 25 µM (active) |
| N#CN=C1SCCN1Cc1ccc(Cl)nc1 |  | 19.6 µM (active) |
| CC1(C)CON(Cc2ccccc2Cl)C1=O | inactive |  |

biological target: human AKT serine/threonine Kinase 1 (AKT1), AKT1 (gene 207) (UniProt P31749); test: NVS_ENZ_hAKT1: NovaScreen (NVS) Enzymatic Assay for human AKT serine/threonine Kinase 1 (AKT1) (AID 2283138)
Sequence (P31749 whole entry, looked up): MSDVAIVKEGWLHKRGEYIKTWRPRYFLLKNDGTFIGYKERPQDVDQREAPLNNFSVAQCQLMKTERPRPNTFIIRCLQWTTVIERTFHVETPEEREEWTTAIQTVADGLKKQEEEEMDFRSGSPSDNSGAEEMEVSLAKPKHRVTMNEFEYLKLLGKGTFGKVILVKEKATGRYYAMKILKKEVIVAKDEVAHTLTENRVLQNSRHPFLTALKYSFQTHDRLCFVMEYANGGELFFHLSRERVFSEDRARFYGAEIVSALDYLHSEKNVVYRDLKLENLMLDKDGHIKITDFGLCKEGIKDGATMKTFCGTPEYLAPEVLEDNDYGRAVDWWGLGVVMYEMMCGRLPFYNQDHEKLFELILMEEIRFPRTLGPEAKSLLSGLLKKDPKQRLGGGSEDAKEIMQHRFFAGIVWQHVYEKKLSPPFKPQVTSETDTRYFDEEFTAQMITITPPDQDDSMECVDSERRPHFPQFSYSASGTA
Summary of the method: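 A biochemical assay with recombinant enzyme and specific substrate, read by fluorescence intensity with mobility-shift separation 1 hour after dosing. Actives from 25 uM duplicate screening were titrated up to 50 uM against DMSO baseline.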

| SMILES | outcome |
| --- | --- |
| O=c1n(Cl)c(=O)n(Cl)c(=O)n1Cl | inactive |
| CCOc1nc(F)cc2nc(S(=O)(=O)Nc3c(Cl)cccc3Cl)nn12 | inactive |
| Nc1c(Cl)c(Cl)nc(C(=O)O)c1Cl | inactive |

biological target: human AKT serine/threonine Kinase 2 (AKT2), AKT2 (gene 208) (UniProt P31751); test: NVS_ENZ_hAKT2: NovaScreen (NVS) Enzymatic Assay for human AKT serine/threonine Kinase 2 (AKT2) (AID 2283141)
Sequence (P31751 whole entry, looked up): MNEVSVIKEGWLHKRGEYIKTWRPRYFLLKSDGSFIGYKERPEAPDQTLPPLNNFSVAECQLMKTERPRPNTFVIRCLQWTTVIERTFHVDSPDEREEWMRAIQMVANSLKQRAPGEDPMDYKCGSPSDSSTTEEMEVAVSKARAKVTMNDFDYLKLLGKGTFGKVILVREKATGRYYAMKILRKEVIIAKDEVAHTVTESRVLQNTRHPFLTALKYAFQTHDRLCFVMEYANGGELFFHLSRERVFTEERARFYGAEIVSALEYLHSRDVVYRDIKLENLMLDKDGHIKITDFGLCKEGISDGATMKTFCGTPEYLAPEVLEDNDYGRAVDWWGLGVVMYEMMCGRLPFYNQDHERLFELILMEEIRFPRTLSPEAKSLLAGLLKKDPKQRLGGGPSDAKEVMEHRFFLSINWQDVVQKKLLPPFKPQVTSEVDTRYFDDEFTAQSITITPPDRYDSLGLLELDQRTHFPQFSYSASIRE
Summary of the method: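 Cell-free fluorescence/electrophoretic mobility shift readout of recombinant human AKT2 activity, 1 h after chemical dosing. Duplicate primary screen at 25 uM, then singleton concentration-response up to 50 uM; loss of signal versus DMSO baseline.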

| SMILES | outcome |
| --- | --- |
| O=c1n(Cl)c(=O)n(Cl)c(=O)n1Cl | inactive |
| CCCC(=NOCC)C1=C(O)CC(CC(C)SCC)CC1=O (stereo not given) | inactive |
| CS(=O)(=O)c1cc(C(F)(F)F)ccc1C(=O)c1cnoc1C1CC1 | inactive |
| Nc1c(Cl)c(Cl)nc(C(=O)O)c1Cl | inactive |

biological target: human Caspase 8 (CASP8), CASP8 (gene 841) (UniProt Q14790); test: NVS_ENZ_hCASP8: NovaScreen (NVS) Enzymatic Assay for human Caspase 8 (CASP8) (AID 2283146)
Sequence (Q14790 whole entry, looked up): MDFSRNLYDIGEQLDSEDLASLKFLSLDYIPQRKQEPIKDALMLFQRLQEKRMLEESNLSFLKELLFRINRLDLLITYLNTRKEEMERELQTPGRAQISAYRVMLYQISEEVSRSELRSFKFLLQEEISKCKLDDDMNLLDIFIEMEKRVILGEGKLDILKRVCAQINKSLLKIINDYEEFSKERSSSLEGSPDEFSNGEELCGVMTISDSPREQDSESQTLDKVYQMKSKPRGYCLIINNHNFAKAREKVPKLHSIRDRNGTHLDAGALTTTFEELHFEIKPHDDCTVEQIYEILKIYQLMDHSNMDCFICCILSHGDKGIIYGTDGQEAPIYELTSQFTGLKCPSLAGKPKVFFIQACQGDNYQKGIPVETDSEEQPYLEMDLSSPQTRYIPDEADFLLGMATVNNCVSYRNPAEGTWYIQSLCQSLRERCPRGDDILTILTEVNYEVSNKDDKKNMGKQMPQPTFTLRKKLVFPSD
Protocol: NVS_ENZ_hCASP8 is a biochemical, single-readout assay that uses extracted gene-proteins from E. coli in a cell-free assay. Measurements were taken 1 hour after chemical dosing in a 96-well plate.NVS_ENZ_hCASP8 is one of one assay component(s) measured or calculated from the NVS_ENZ_hCASP8 assay. It is designed to make measurements of enzyme activity, a form of enzyme reporter, as detected with fluorescence intensity signals by Fluorescence technology.Data from the assay component NVS_ENZ_hCASP8 was analyzed into 1 assay endpoint. This assay endpoint, NVS_ENZ_hCASP8, was analyzed in the positive analysis fitting direction relative to DMSO as the negative control and baseline of activity. Using a type of enzyme reporter, loss-of-signal activity can be used to understand changes in the enzymatic activity as they relate to the gene CASP8. Furthermore, this assay endpoint can be referred to as a primary readout, because this assay has produced multiple assay endpoints where this one serves a enzymatic activity function. To generalize the intended target to other relatable targets, this assay endpoint is annotated to the protease intended target family, where the subfamily is cysteine protease.
Binding assays used specific radioligands (tritiated, iodinated) with non-radioactive competitive displacement ligands in agonist or antagonist protocols (as indicated) and various reference compounds and inhibitors to titrate specific binding to receptors and transporters. Most enzyme assays (CYPs, kinases, phosphatases, proteases, HDACs) used recombinant protein and specific substrates (fluorescence mostly, some colorimetric and radioactive) and inhibitors, followed by a biochemical separation of substrate and product. All assays for the biochemical HTS were initially run in duplicate at a single concentration (10 uM for CYP450 assays and 25 uM for all others). […] Each assay was run with positive and negative controls, and concurrent controls on every plate. […]

| SMILES | outcome |
| --- | --- |
| CCOC(=O)C(C)OC(=O)c1cc(Oc2ccc(C(F)(F)F)cc2Cl)ccc1[N+](=O)[O-] (stereo not given) | inactive |
| Nc1c(Cl)c(F)nc(OCC(=O)O)c1Cl | inactive |
| CCSC(=O)N1CCCCCC1 | inactive |

biological target: human Casein Kinase 2- alpha 2 beta 2 (CK2a2b2), CSNK2A1 (gene 1457) (UniProt P68400); test: NVS_ENZ_hCK2a2b2: NovaScreen (NVS) Enzymatic Assay for human Casein Kinase 2- alpha 2 beta 2 (CK2a2b2) (AID 2283147)
Sequence (P68400 whole entry, looked up): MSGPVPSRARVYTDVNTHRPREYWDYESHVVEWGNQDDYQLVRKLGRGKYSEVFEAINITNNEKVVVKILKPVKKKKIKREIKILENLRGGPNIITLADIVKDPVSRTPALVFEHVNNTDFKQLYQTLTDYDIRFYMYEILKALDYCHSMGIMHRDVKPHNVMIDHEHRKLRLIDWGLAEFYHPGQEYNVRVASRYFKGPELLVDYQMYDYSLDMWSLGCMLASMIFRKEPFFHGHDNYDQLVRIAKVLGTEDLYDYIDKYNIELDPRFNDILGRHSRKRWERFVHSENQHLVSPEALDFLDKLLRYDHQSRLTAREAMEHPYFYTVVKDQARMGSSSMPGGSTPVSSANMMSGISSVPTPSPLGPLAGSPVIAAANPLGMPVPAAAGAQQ
Summary of the method: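 Compounds were first screened in duplicate at 25 uM, and those passing the threshold were re-tested in concentration series up to a 50 uM maximum. Kinase activity of recombinant human CK2 α2β2 was measured 1 h after dosing by fluorescent substrate/product mobility-shift separation.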

| SMILES | AC50 |
| --- | --- |
| CS(=O)(=O)c1ccc(C(=O)C2C(=O)CCCC2=O)c([N+](=O)[O-])c1 | 8.29 µM (active) |
| Clc1nc(Cl)nc(Nc2ccccc2Cl)n1 | 15.8 µM (active) |
| Nc1c(Cl)c(F)nc(OCC(=O)O)c1Cl | 18.8 µM (active) |

— PubChem BioAssay (EPA / NIEHS)
